From PubChem BioAssay (NCI)
Values joined by “and” are separate entries in the source; they are usually repeats but may differ in a detail not shown here. Identical values can stand only once. The panel holds about 83,000 compounds, 20% with a hit somewhere; the sample as a whole holds those more often.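 Step 1: grow cells in 96-well plates. Step 2: add test compound at a single concentration. Step 3: incubate 48 h. Step 4: record percent growth.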 Active and inactive are the calls of the source.

These compounds were tested on SK-MEL-28 melanoma (assay: NCI-60 one-dose screen, 48 h (100 = growth as untreated, 0 = no growth, -100 = all killed)). Settings: 10 µM.
Procedure: Growth inhibition of the SK-MEL-28 human tumor cell line is measured as a screen for anti-cancer activity. Cells are grown in 96 well plates and exposed to the test compound for 48 hours. Compounds are tested at a single concentration, which is 10^-5 M for most compounds. The reported endpoint is percent growth (GI% or GIPRCNT), where numbers from 0 - 100% represent growth inhibition, and numbers from -100% - 0 represent cell death. For example, a value of 40 represents 60% growth inhibition. A value of 0 means no net growth occurred over the course of the experiment. A value of -40 indicates 40% of cells at the beginning of the experiment died by the end of the experiment. A value of -100 means all cells are dead at the end of the experiment.
NCI-60 Human Tumor Cell Lines Screen was performed using the standard one-dose NCI protocol, which is described in more detail at https://dtp.cancer.gov/discovery_development/nci-60/default.htm.
Compounds with GIPRCNT values below 10 were considered active. Activity score was based on GIPRCNT using the following formula: […]
Score is 0 for GIPRCNT values of 100 or above, 50 for GIPRCNT values of 0, and 100 for GIPRCNT values of -100.
For `CCN(Cc1ccccc1)c1ccc(/C=C2\COc3ccccc3C2=O)cc1`, the growth was 99.9% (inactive).

Same assay, conditions: 10 µM unless noted
For `Cc1ccc(/C=C/c2c(C(=O)/C=C/c3ccccc3)c(C)nc3ccccc23)cc1`, the growth was 24.3% (inactive).
With `CC(Sc1ccccc1)C(=O)O` (stereo not given) the growth was 106% (inactive).
For `CC/C(=C(/c1ccc(O)cc1)c1ccc(OCCN2CCCCCC2)cc1)c1ccc(Cl)cc1`, the growth was 58.5% (inactive).
For `O=[N+]([O-])c1cc(C(F)(F)F)ccc1Sc1ccc(C(F)(F)F)cc1[N+](=O)[O-]`, the growth was 80.6% (inactive).
For `Clc1ccc(Nc2nc(Nc3ccc(Cl)cc3)nc(Nc3ccc(-c4cc(-c5cccc(Cl)c5)on4)cc3)n2)cc1`, the growth was 108% (inactive).
In the case of `O=S(=O)(O)c1ccc(N=Nc2ccc(N=Nc3cccc4ccccc34)c(S(=O)(=O)O)c2)cc1`, the growth is reported as 110% (inactive).
With `COc1ccc(-c2cc(-c3cccnc3)nc3sc4c(Cl)nnnc4c23)cc1OC` the growth was 112% (inactive).
With `Cn1cc(C2=C(c3cccc4ccccc34)C(=O)NC2=O)c2cc(Br)ccc21` the growth was 111% (inactive).
For `O=C(/C=C/c1ccccc1)c1cccs1`, the growth was 111% (inactive) and 105% (inactive).
With `CCCO/N=C/c1ccccn1` the growth was 107% (inactive) and 99.4% (inactive).
With `CSc1nnc(-c2cc3c([nH]c4ccccc43)c(-c3cccc(O)c3)n2)n1-c1ccc(C)cc1` the growth was 9.42% (active).
`COCCn1cc(-c2csc(-c3cn(C)c4ccc(F)cc34)n2)c2cccnc21` was tested, and the growth was 79.8% (inactive).
`CN1CCN(c2ccc(Nc3ncc(C(N)=O)c(NCCCNC(=O)C4CCC4)n3)cc2)CC1` was tested, and the growth was 103% (inactive).
With `O=C(/C=C/c1ccc(Cl)s1)c1ccc(Cl)s1` the growth was 103% (inactive) and 112% (inactive).
For `Cc1nc(-n2[nH]c(=O)ccc2=O)sc1N=Nc1ccccc1`, the growth was 103% (inactive).
In the case of `Cn1cc(-c2nonc2-c2cn(C)c3ccc(Br)cc23)c2ccccc21`, the growth is reported as 55.9% (inactive).
In the case of `COc1cc(NS(=O)(=O)C(C)C)cc(-c2cc(-c3ccc(N4CCNCC4)cc3)cnc2N)c1`, the growth is reported as 107% (inactive).
With `CC1(C)C(N)=Nc2cc(OCCCCN3Cc4ccccc4C3)c(OCC3CC3)cc21` the growth was 54.4% (inactive).
In the case of `NS(=O)(=O)c1ccc(C(=O)N=Nc2c(O)[nH]c3c(F)cccc23)cc1`, the growth is reported as 105% (inactive).
In the case of `CON1CCC[C@]2(C)[C@H]3CC[C@@H]4[C@H]5[C@@H](O)C(C)(C)CC[C@]5(CO)CC[C@@]4(C)[C@]3(C)CC[C@H]2C1(C)C`, the growth is reported as 107% (inactive).
In the case of `C=CCOc1ccc(/C=C2\SC(=S)N(CCc3ccc(O)cc3)C2=O)cc1`, the growth is reported as 110% (inactive).
`COc1cc(C(=O)c2ccccc2C(=O)O)c(OC)c2c1CCCC2` was tested, and the growth was 102% (inactive) and 113% (inactive).
For `COc1cc(CNC(=O)CCCC/C=C/C(C)C)ccc1O`, the growth was 116% (inactive) and 112% (inactive).
`COc1cc(/C=C2\C(=O)N(CCCCn3c4ccccc4c(=O)c4ccccc43)c3ccccc32)cc(OC)c1O` was tested, and the growth was 68.5% (inactive).
For `COC1=CC(=O)C(OC)=C(O)C1=O`, the growth was 102% (inactive).
In the case of `NS(=O)(=O)OCC1OC(n2cnc3cncnc32)C(O)C1O` (stereo not given), the growth is reported as 38.5% [0.1 µM] (inactive) and 37.4% [0.1 µM] (inactive).
`C=CCN1C=CC(=O)[C@H](O[Si](C)(C)C(C)(C)C)[C@@H]1/C=C/c1ccccc1` was tested, and the growth was -68.2% [100 µM] (active).
In the case of `COC(=O)[C@H]1Cc2c([nH]c3ccccc23)[C@@H](c2cccs2)N1`, the growth is reported as 107% (inactive).
`CCOC(=O)c1cnn(-c2ccc(S(N)(=O)=O)cc2)c1N` was tested, and the growth was 106% (inactive).
With `CC1=CC(C)(C)NC(=S)N1c1ccc(Cl)cc1` the growth was 101% (inactive) and 105% (inactive).
With `O=C1C(c2c[nH]c3ccccc23)=C(c2coc3cc(Br)ccc23)C(=O)N1O` the growth was 111% (inactive).
`COc1ccc(NC(=O)Nc2ccccc2CNc2nc(Nc3ccc(OCCN4CCCC4)cc3)ncc2Cl)cc1` was tested, and the growth was -77.7% (active).
With `COc1ccc(/C=C2\COc3ccc(O)c(O)c3C2=O)c(OC)c1OC` the growth was 58% (inactive).
In the case of `CC(=O)N1N=C(c2ccc(Nc3nc(Nc4ccc(F)cc4)nc(Nc4ccc(F)cc4)n3)cc2)CC1c1ccccc1` (stereo not given), the growth is reported as 97.5% (inactive).
`O=[N+]([O-])c1ccc2[nH]c3nccc(NCc4cccc(Cl)c4)c3c2c1` was tested, and the growth was 101% (inactive).
In the case of `CC[C@H](C)[C@H](NC(=O)[C@H](CCCCN)NC(=O)[C@H](CCCCN)NC(=O)[C@@H](NC(=O)[C@@H](NC(=O)[C@@H](N)Cc1cnc[nH]1)[C@@H](C)CC)[C@@H](C)CC)C(=O)N[C@@H](CCCNC(=N)N)C(=O)N[C@H](C(=O)N[C@@H](Cc1c[nH]c2ccccc12)C(=O)N[C@@H](Cc1ccc(O)cc1)C(=O)N[C@@H](CCCNC(=N)N)C(=O)N[C@@H](CCCCN)C(=O)N[C@@H](C)C(=O)N[C@@H](Cc1c[nH]c2ccccc12)C(=O)N[C@@H](Cc1cnc[nH]1)C(=O)N[C@H](C(=O)N[C@@H](CC(C)C)C(=O)NCC(=O)N[C@@H](CCCCN)C(=O)N[C@H](C(N)=O)C(C)C)C(C)C)[C@@H](C)O`, the growth is reported as 18.9% (inactive).
With `O=C1CCc2c(sc3[nH]c(=S)n(Cc4ccc(Cl)cc4)c(=O)c23)C1` the growth was 19.6% (inactive).
For `COc1cc(/C=N/NC(=O)CCN2c3ccccc3Sc3ccccc32)cc(OC)c1OC`, the growth was 97.5% (inactive).

Same assay, conditions: 100 µM
With `CCN(Cc1ccccc1)c1ccc(/C=C2\COc3ccccc3C2=O)cc1` the growth was 53.1% (inactive).
